# Data as given in PubChem BioAssay.
# Several values for one entry are separate records, joined by “and”; a condition that tells them apart may be missing. Identical values can stand only once. Activity calls are given as the source filed them.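 Rule for the calls, unless noted: active = thallium flux through the channel raised or lowered by more than 3 SD from vehicle-only wells, actives on both sides; inactive = the rest.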
# Tests used:
# [1] = blockers of polyQ-driven CASP3 activation – cell-based (AID 1583); conditions: polyglutamine-induced caspase-3 activation, cell assay; stronger effect = higher value;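 tested at 10 µM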
# [2] = yeast 75Q aggregation reduction – 75Q-TubU reporter (AID 1593); conditions: Yeast 75Q polyglutamine aggregation reporter
# [3] = blockers of cytochrome c efflux from mitochondria – biochemical, purified mitochondria (AID 1603); conditions: stronger effect = lower value;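 note: mouse liver mitochondria challenged with calcium chloride; signal normalized to the plate average as 100%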
# [4] = polyglutamine aggregate formation blockers (AID 1604); conditions: polyglutamine-induced protein aggregation inhibition assay; stronger effect = higher value; tested at 2.5 µM
# [5] = glutamate transport activators, MN-1 cells, MN-1 cell line (AID 1612); conditions: MN-1 motor neuron cells, stronger effect = higher value;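 note: tested at 1 µM final; 0% = mean of DMSO vehicle wells on each plate; positive means more glutamate uptake than control and negative means less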
# [6] = signal quenchers or enhancers, Cy5 substrate/SSB – biochemical, NIH Clinical Collection, E. coli SSB, artefact control for HCV NS3 helicase inhibitor project (AID 743268; call rule not given here); conditions: Cy5-oligo bound E. coli SSB, fluorescence interference
# [7] = tested on: Hepatitis C virus NS3 helicase; assay: blockers of NS3h binding to DNA – biochemical, fluorescence polarization, NIH Clinical Collection, primary screen (AID 743270; call rule not given here); conditions: NS3 helicase binding to Cy5-dT15 DNA, stronger effect = higher value, concentration not given here
# [8] = target: Single-stranded DNA-binding protein (Escherichia coli (strain K12)) (UniProt P0AGE0); assay: SSB-ssDNA binding inhibitors – biochemical, fluorescence polarization, NIH Clinical Collection, counter-screen for HCV NS3 helicase inhibitor project (AID 743271; in the data active = inhibition above about 28%); conditions: E. coli SSB-DNA binding, stronger effect = higher value, concentration not given here
# [9] = compounds distorting NS3 helicase fluorescence signal – biochemical, NIH Clinical Collection, artefact control for HCV NS3 helicase inhibitor project (AID 743272; call rule not given here;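 note: HCV NS3 helicase with a Cy5 labelled single stranded DNA probe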); conditions: fluorescence interference counterscreen, HCV NS3 helicase assay; stronger effect = lower value
# [10] = galactose survival enhancers in mitochondrial complex I cybrids – cell-based, galactose medium, ATP luminescence, primary screen (AID 1645843;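 active = z-score of at least 1.8 in each of two replicates, scored against plate mean and spread of sample wells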;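 note: positive z means more ATP and so rescue of galactose-driven cybrid death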); conditions: complex I mutant cybrid cells, 72 h, stronger effect = higher value
# F380Y/beta4 = assay: BK channel mutant inhibitors and activators – cell-based, U2OS BacMam, thallium flux, beta subunits, selectivity assay, profiling panel (AID 1259406); conditions: U2OS BacMam BK variants, at 30 µM;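 note: initial slope of Thallos dye fluorescence rise after thallium is added; log ratio against the mean of 0.3% DMSO vehicle wells on the same plate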
# [11] = target: Calcium-activated potassium channel subunit alpha-1 (Homo sapiens) + Leucine-rich repeat-containing protein 26 (Homo sapiens) (UniProt Q12791+Q2I0M4); assay: as above; conditions: U2OS BacMam BK variants, F380Y/Slo1WT/gamma1, at 30 µM
# Calcium-activated potassium channel subunit alpha-1 (Homo sapiens) + Leucine-rich repeat-containing protein 26 (Homo sapiens), sequence (Q2I0M4 whole entry, looked up, one chain of several): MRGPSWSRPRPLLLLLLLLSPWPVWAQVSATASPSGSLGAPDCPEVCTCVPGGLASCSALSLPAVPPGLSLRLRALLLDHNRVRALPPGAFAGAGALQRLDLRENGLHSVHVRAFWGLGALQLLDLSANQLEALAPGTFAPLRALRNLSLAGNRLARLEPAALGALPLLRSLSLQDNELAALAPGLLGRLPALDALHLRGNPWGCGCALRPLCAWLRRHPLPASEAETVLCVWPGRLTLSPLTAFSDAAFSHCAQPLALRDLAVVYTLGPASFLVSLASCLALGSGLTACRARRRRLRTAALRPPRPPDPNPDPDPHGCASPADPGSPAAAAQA
# R275C = assay: as above; conditions: U2OS BacMam BK variants, at 30 µM
# R275C/beta1 = assay: as above; conditions: U2OS BacMam BK variants, at 30 µM
# R275C/beta2Delta = assay: as above; conditions: U2OS BacMam BK variants, at 30 µM
# R275C/beta4 = assay: as above; conditions: U2OS BacMam BK variants, at 30 µM
# R275C/Slo1WT/beta2 = assay: as above; conditions: U2OS BacMam BK variants, at 30 µM
# [12] = growth inhibition, single agent or in combination, cell-based, chromothripsis tumors, cisplatin or BGB combos (AID 1671449; in the data active = inhibition above about 80%;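 note: cells exposed for 96 hours; 0% = vehicle DMSO and 100% = killing by high DMSO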); conditions: LFS_MB_P medulloblastoma cells
# [13] = growth inhibition, single agent and combos, cell-based, chromothripsis tumors, cisplatin or BGB combos (AID 1671450; in the data active = inhibition above about 80%;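 note: cells exposed to compound for four days; 0% = vehicle DMSO and 100% = cell killing by high DMSO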); conditions: HDN33 neuroblastoma cells, stronger effect = higher value
# [14] = growth inhibition, single agents and combos, HTB85, cell-based, BGB or cisplatin IC20 combos, synergistic combos for chromothripsis tumors (AID 1671453; in the data active = inhibition above about 80%;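 note: cells exposed for 96 hours before readout; 0% = vehicle DMSO and 100% = high DMSO killing control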); conditions: HTB85 osteosarcoma cells, drug combinations, stronger effect = higher value
# [15] = at 0.5 µM, stronger effect = higher value
# [16] = measured here: combination with BGB IC20, at 0.005 µM
# [17] = measured here: combination with BGB IC40, at 0.005 µM
# [18] = measured here: combination with BGB IC40, at 0.05 µM
# [19] = measured here: combination with cisplatin, at 0.5 µM, stronger effect = higher value
# [20] = measured here: combination with cisplatin, at 5 µM, stronger effect = higher value
# [21] = measured here: with BGB IC20 combination, at 0.5 µM
# [22] = measured here: with cisplatin IC20 combination, at 0.5 µM
# [23] = measured here: with BGB IC20, at 0.5 µM
# [24] = measured here: with BGB IC20, at 5 µM
# [25] = measured here: with cisplatin IC20, at 0.5 µM
# [26] = measured here: with cisplatin IC20, at 5 µM
compound,measurement,setting,value
O=C(C1CCCCC1)N1CC(=O)N2CCc3ccccc3C2C1 (stereo unspecified),inhibition,[1],2.42%
same,score,[2],0.82
same,cytochrome c release ratio,[3],0.99
same,inhibition of aggregation,[4],65.4%
same,glutamate uptake change,[5],7.89%
same,fluorescence ratio,[6],0.91 (inactive)
same,inhibition,[7],-5.91% (inactive)
same,inhibition,[8],-2% (inactive)
same,fluorescence ratio,[9],0.91 (inactive)
same,z-score,[10],1.16 (inactive) and -1.2 (inactive) and 1.07 (inactive)
same,log fold change Tl+ flux,F380Y/beta4,0.0341 (inactive)
same,log fold change Tl+ flux,[11],-0.00263 (inactive)
same,log fold change Tl+ flux,R275C,-0.0164 (inactive)
same,log fold change Tl+ flux,R275C/beta1,0.0419 (inactive)
same,log fold change Tl+ flux,R275C/beta2Delta,-0.0208 (inactive)
same,log fold change Tl+ flux,R275C/beta4,0.0526 (inactive)
same,log fold change Tl+ flux,R275C/Slo1WT/beta2,0.0259 (inactive)
N[C@@H]1CONC1=O,inhibition,[1],3.67%
same,score,[2],1.72
same,cytochrome c release ratio,[3],0.8
same,inhibition of aggregation,[4],65.4%
same,glutamate uptake change,[5],-3.66%
same,fluorescence ratio,[6],0.99 (inactive) and 1.05 (inactive)
same,inhibition,[7],5.94% (inactive) and -1.36% (inactive)
same,inhibition,[8],2.98% (inactive) and 0.29% (inactive)
same,fluorescence ratio,[9],0.95 (inactive) and 1.03 (inactive)
same,z-score,[10],0.55 (inactive) and 0.975 (inactive)
same,log fold change Tl+ flux,F380Y/beta4,0.0351 (inactive)
same,log fold change Tl+ flux,[11],-0.0244 (inactive) and 0.0135 (inactive)
same,log fold change Tl+ flux,R275C,-0.00755 (inactive) and 0.0374 (inactive)
same,log fold change Tl+ flux,R275C/beta1,0.00647 (inactive) and 0.0301 (inactive)
same,log fold change Tl+ flux,R275C/beta2Delta,0.0216 (inactive) and -0.0265 (inactive)
same,log fold change Tl+ flux,R275C/beta4,0.00356 (inactive)
same,log fold change Tl+ flux,R275C/Slo1WT/beta2,-0.00809 (inactive)
O=C(O)c1cc(=O)c2c(OCC(O)COc3cccc4oc(C(=O)O)cc(=O)c34)cccc2o1,inhibition,[1],-4.9%
same,score,[2],1.69
same,cytochrome c release ratio,[3],0.89
same,inhibition of aggregation,[4],65.5%
same,glutamate uptake change,[5],-4.58%
same,fluorescence ratio,[6],1.02 (inactive)
same,inhibition,[7],-2.27% (inactive)
same,inhibition,[8],3.34% (inactive)
same,fluorescence ratio,[9],1.03 (inactive)
same,z-score,[10],0.69 (inactive) and 0.68 (inactive)
same,log fold change Tl+ flux,F380Y/beta4,-0.0657 (inactive)
same,log fold change Tl+ flux,[11],-0.0248 (inactive)
same,log fold change Tl+ flux,R275C,-0.0035 (inactive)
same,log fold change Tl+ flux,R275C/beta1,-0.0241 (inactive)
same,log fold change Tl+ flux,R275C/beta2Delta,-0.0325 (inactive)
same,log fold change Tl+ flux,R275C/beta4,-0.125 (inactive)
same,log fold change Tl+ flux,R275C/Slo1WT/beta2,0.015 (inactive)
CCN(Cc1ccncc1)C(=O)C(CO)c1ccccc1 (stereo unspecified),inhibition,[1],24.2%
same,score,[2],1.22
same,cytochrome c release ratio,[3],1.14
same,inhibition of aggregation,[4],87%
same,glutamate uptake change,[5],-2.09%
same,fluorescence ratio,[6],1.06 (inactive)
same,inhibition,[7],-2.27% (inactive)
same,inhibition,[8],-5.05% (inactive)
same,fluorescence ratio,[9],1.03 (inactive)
same,log fold change Tl+ flux,F380Y/beta4,-0.0208 (inactive)
same,log fold change Tl+ flux,[11],0.00211 (inactive)
same,log fold change Tl+ flux,R275C,-0.035 (inactive)
same,log fold change Tl+ flux,R275C/beta1,0.0151 (inactive)
same,log fold change Tl+ flux,R275C/beta2Delta,0.0198 (inactive)
same,log fold change Tl+ flux,R275C/beta4,0.0153 (inactive)
same,log fold change Tl+ flux,R275C/Slo1WT/beta2,0.0191 (inactive)
O=C(O)CCCc1ccccc1,fluorescence ratio,[6],0.99 (inactive)
same,inhibition,[7],-2.27% (inactive)
same,inhibition,[8],1.05% (inactive)
same,fluorescence ratio,[9],0.92 (inactive)
same,z-score,[10],-0.305 (inactive) and -0.05 (inactive) and 0.3 (inactive)
same,inhibition,[12]; [15],-32.4% (inactive)
same,inhibition,[12]; [16],-18.8%
same,inhibition,[12]; [17],-12.3%
same,inhibition,[12]; [18],-22.2%
same,inhibition,[12]; [19],-35%
same,inhibition,[12]; [20],-11.6%
same,inhibition,"[13]; BGB combo, at 5 µM",-16.9%
same,inhibition,[13]; at 0.5 µM,-18.6% (inactive)
same,inhibition,"[13]; cisplatin combo, at 5 µM",0.505%
same,inhibition,[13]; [21],-6.08%
same,inhibition,[13]; [22],-19.1%
same,inhibition,"[13]; single agent, at 5 µM",-3.58%
same,inhibition,[14]; at 0.5 µM,-13.7% (inactive)
same,inhibition,[14]; [23],-24.4%
same,inhibition,[14]; [24],-45.4%
same,inhibition,[14]; [25],-14.6%
same,inhibition,[14]; [26],-12.8%
same,inhibition,"[14]; single agent, at 5 µM",-16.3%
same,log fold change Tl+ flux,F380Y/beta4,0.0283 (inactive)
same,log fold change Tl+ flux,[11],0.00509 (inactive)
same,log fold change Tl+ flux,R275C,-0.048 (inactive)
same,log fold change Tl+ flux,R275C/beta1,0.0568 (inactive)
same,log fold change Tl+ flux,R275C/beta2Delta,-0.0698 (inactive)
same,log fold change Tl+ flux,R275C/beta4,0.032 (inactive)
same,log fold change Tl+ flux,R275C/Slo1WT/beta2,0.0104 (inactive)
CC1Cc2ccccc2N1NC(=O)c1ccc(Cl)c(S(N)(=O)=O)c1 (stereo unspecified),inhibition,[1],11.1%
same,score,[2],1.1
same,cytochrome c release ratio,[3],0.89
same,inhibition of aggregation,[4],85.9%
same,glutamate uptake change,[5],-15%
same,fluorescence ratio,[6],0.31 (active)
same,inhibition,[7],0.45% (inactive)
same,inhibition,[8],1.05% (inactive)
same,fluorescence ratio,[9],0.97 (inactive)
same,z-score,[10],0.635 (inactive) and 0.155 (inactive)
same,log fold change Tl+ flux,F380Y/beta4,0.0552 (inactive)
same,log fold change Tl+ flux,[11],-0.0185 (inactive)
same,log fold change Tl+ flux,R275C,0.0209 (inactive)
same,log fold change Tl+ flux,R275C/beta1,0.0126 (inactive)
same,log fold change Tl+ flux,R275C/beta2Delta,-0.00869 (inactive)
same,log fold change Tl+ flux,R275C/beta4,0.00861 (inactive)
same,log fold change Tl+ flux,R275C/Slo1WT/beta2,-0.000687 (inactive)
NNCCc1ccccc1,inhibition,[1],3.3%
same,score,[2],0.97
same,cytochrome c release ratio,[3],1.02
same,inhibition of aggregation,[4],15.4%
same,glutamate uptake change,[5],2.77%
same,fluorescence ratio,[6],0.99 (inactive) and 1.14 (inactive)
same,inhibition,[7],1.19% (inactive) and -5.91% (inactive)
same,inhibition,[8],-0.87% (inactive) and -0.48% (inactive)
same,fluorescence ratio,[9],0.96 (inactive) and 1.02 (inactive)
same,z-score,[10],0.14 (inactive) and 0.22 (inactive) and 0.6 (inactive)
same,log fold change Tl+ flux,F380Y/beta4,0.00368 (inactive)
same,log fold change Tl+ flux,[11],-0.00263 (inactive)
same,log fold change Tl+ flux,R275C,-0.025 (inactive)
same,log fold change Tl+ flux,R275C/beta1,0.00562 (inactive)
same,log fold change Tl+ flux,R275C/beta2Delta,-0.0402 (inactive)
same,log fold change Tl+ flux,R275C/beta4,-0.0112 (inactive)
same,log fold change Tl+ flux,R275C/Slo1WT/beta2,0.022 (inactive)
O=C1c2c(O)ccc(O)c2C(=O)c2c(NCCNCCO)ccc(NCCNCCO)c21,inhibition,[1],63.3%
same,score,[2],-2.9
same,cytochrome c release ratio,[3],3.49
same,inhibition of aggregation,[4],52.2%
same,glutamate uptake change,[5],-30.1%
same,fluorescence ratio,[6],0.74 (active)
same,inhibition,[7],128% (active)
same,inhibition,[8],121% (active)
same,fluorescence ratio,[9],0.92 (inactive)
same,z-score,[10],-1.29 (inactive) and -1.52 (inactive) and -2.29 (inactive)
same,inhibition,[12]; [15],-22.5% (inactive)
same,inhibition,[12]; [16],-15.5%
same,inhibition,[12]; [17],-3.49%
same,inhibition,[12]; [18],-28%
same,inhibition,[12]; [19],-39.3%
same,inhibition,[12]; [20],106%
same,inhibition,"[13]; BGB combo, at 5 µM",98.9%
same,inhibition,[13]; at 0.5 µM,60.1% (inactive)
same,inhibition,"[13]; cisplatin combo, at 5 µM",99.3%
same,inhibition,[13]; [21],57.7%
same,inhibition,[13]; [22],53.6%
same,inhibition,"[13]; single agent, at 5 µM",99.3%
same,inhibition,[14]; at 0.5 µM,94.8% (active)
same,inhibition,[14]; [23],90.1%
same,inhibition,[14]; [24],99.7%
same,inhibition,[14]; [25],97.6%
same,inhibition,[14]; [26],99.8%
same,inhibition,"[14]; single agent, at 5 µM",99.8%
same,log fold change Tl+ flux,F380Y/beta4,-0.0582 (inactive)
same,log fold change Tl+ flux,[11],-0.0507 (inactive)
same,log fold change Tl+ flux,R275C,-0.0256 (inactive)
same,log fold change Tl+ flux,R275C/beta1,-0.052 (inactive)
same,log fold change Tl+ flux,R275C/beta2Delta,-0.0164 (inactive)
same,log fold change Tl+ flux,R275C/beta4,-0.0611 (inactive)
same,log fold change Tl+ flux,R275C/Slo1WT/beta2,-0.0613 (inactive)
